CYP2C9 act = increases human cytochrome P450 2C9 activity | P11712 | recombinant CYP2C9, luciferin-H conversion, luminescence; stronger effect = higher value; factor 1 = untreated enzyme, 0 = blocked | activation factor at 5 µM | 96,000 compounds, 1.4% hits | AID 1024;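 active = activation factor of 2 or more for CYP2C9 at a 5 µM dose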;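 also: 0 = sulfaphenazole-blocked wells and 1 = vehicle-only wells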
CYP2C9 inh = blocks human cytochrome P450 2C9; P11712; CYP2C9 Supersomes, luciferin-H conversion, luminescence; inhibition, % at 5 µM; 96,000 compounds, 20% hits; AID 777;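 active = blocking of liver enzyme CYP2C9 beyond about 50% at 5 µM, limit read from the data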
PLAP activator = activates human placental alkaline phosphatase. purified PLAP enzyme, luminescent substrate read-out; stronger effect = higher value. activation fold at 20 µM. 96,000 compounds, 1.2% hits. AID 696; in the data active = activation fold above about 2
CYP2C19 inh = human CYP2C19 inhibition | P33261 | CYP2C19 Supersomes, luciferin-H EGE luminescence, 30 min | inhibition, % at 5 µM | 96,000 compounds, 21% hits | AID 778;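 active = CYP2C19 inhibition above a set limit at 5 µM in the primary screen, cut at about 50% in these data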;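 also: plate controls were negative control wells for no effect and 2.5 mM tranylcypromine positive control for full effect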
Target sequence (P33261 whole entry, looked up): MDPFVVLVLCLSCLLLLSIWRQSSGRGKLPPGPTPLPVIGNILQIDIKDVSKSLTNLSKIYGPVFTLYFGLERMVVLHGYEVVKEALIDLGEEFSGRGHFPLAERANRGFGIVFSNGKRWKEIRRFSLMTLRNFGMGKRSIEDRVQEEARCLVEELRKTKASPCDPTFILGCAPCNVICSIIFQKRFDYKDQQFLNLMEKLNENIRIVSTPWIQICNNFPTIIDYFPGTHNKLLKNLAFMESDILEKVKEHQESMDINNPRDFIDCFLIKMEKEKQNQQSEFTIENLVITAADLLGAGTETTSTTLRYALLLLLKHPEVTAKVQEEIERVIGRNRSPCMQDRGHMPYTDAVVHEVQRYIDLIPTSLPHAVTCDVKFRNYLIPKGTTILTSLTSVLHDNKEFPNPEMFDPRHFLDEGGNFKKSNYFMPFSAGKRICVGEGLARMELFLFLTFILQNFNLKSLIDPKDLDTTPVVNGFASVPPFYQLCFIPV
CYP2C19 act = activators of human cytochrome P450 2C19; 96,000 tested, under 10 active; recombinant CYP2C19, luciferin-H EGE luminescence; stronger effect = higher value; 0 = fully inhibited enzyme, 1 = untreated enzyme; activation factor at 5 µM; AID 1025; P33261;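 active = activation factor of at least 2 at 5 µM in the primary screen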;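 also: 0 = wells with 2.5 mM tranylcypromine and 1 = vehicle-only wells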
* marks the source's active call; other numbers are inactive results; nt = not tested or not shown. Shown are actives, neighbours in structure and some others; about 31% of the full set was active somewhere.

SMILES	CYP2C9 act	CYP2C9 inh	PLAP activator	CYP2C19 inh	CYP2C19 act
Cc1noc(C)c1CSc1nnc(-c2ccccc2F)n1CCc1ccccc1	0.8	23	1.2	39	0.6
CCCCCCSC1=C(C#N)C(c2ccc(C)o2)CC(=O)N1 (centres undefined)	0.5	47	0.7	19	0.8
O=C(Cc1ccccc1)NCC(=O)OCC(=O)c1ccc(OC(=O)c2ccccc2)cc1	0.8	15	1	1	1
CCNc1nc(OC)nc(Oc2ccc(=O)n(-c3ccccc3)n2)n1	1	-2	0.9	-5	1
Cc1ccc(-c2nnc(SCC(=O)N3CCN(c4ccccc4)CC3)o2)cc1	0.7	27	1.1	21	0.8
C/C(=N\NS(=O)(=O)c1ccc(C)c([N+](=O)[O-])c1)c1cc2ccccc2o1	0.6	37	1.1	-4	1
CCCCN1C(=S)SC(C)(C)C1/[N+]([O-])=C/c1cccnc1 (centres undefined)	0.7	31	0.8	31	0.7
CS(=O)(=O)N(Cc1ccccc1)c1ccc(C(=O)N2CCc3ccccc3C2)cc1	0.4	63*	1	46	0.5
CCOC(=O)CCCNC(=O)COC(=O)c1ccc(O)cc1	2.6*	-164	1.1	-13	1.1
N#Cc1c(NC(=O)C2CC(c3ccccc3Cl)=NO2)sc2c1CCC2 (centres undefined)	0.5	50	1.1	7	0.9
C=CCn1c(SCc2c(C(=O)OC)sc(N)c2C(=O)OC)nnc1-c1ccc(Br)cc1	0.1	87*	1.6	72*	0.3
CC(C)NS(=O)(=O)c1ccc(OCC(=O)NCc2cccnc2)cc1	0.5	45	0.9	10	0.9
O=C(CC(c1ccccc1)c1ccccc1O)N1CCCC1 (centres undefined)	1	3	1.2	35	0.6
Cc1ccc(-c2nn(-c3cc(Cl)ccc3[N+](=O)[O-])c(=O)c3ccccc23)cc1	0.7	31	1	51*	0.5
CCCCNC(=O)c1onc(CSc2ccc(F)c(F)c2)c1C(=O)O	0.3	73*	1.3	1	1
Cc1ccc(C(C(=O)NCc2ccco2)N(C(=O)CNC(=O)c2cccs2)c2ccc(C)cc2C)cc1 (centres undefined)	0.8	15	0.9	13	0.9
CCOC(=O)c1cc(-c2ccccc2)sc1NC(=S)Nc1cccc(C)n1	0.9	6	1	4	1
CCc1nnc(NC(=O)NC(C)(C)C)s1	0.9	12	0.9	0	1
COc1cccc(C(=O)N2CCN(Cc3ccc4c(c3)OCO4)CC2)c1OC	1.2	-20	1.3	9	0.9
COc1ccc(OC)c(NC(=O)c2ccc(CN3CCOCC3)cc2)c1	2*	-96	1.6	21	0.8
O=C(CSc1nnnn1-c1ccc(O)cc1)Nc1cccc(S(=O)(=O)N2CCCC2)c1	0.6	38	1.3	93*	0.1
C/C(=N\NC(=O)c1ccc(Br)cc1)c1ccccc1	0.7	28	0.9	61*	0.4
CCN(C(=O)C1CCCCC1)c1nnc(-c2cccnc2)s1	0.6	40	1.7	40	0.6
O=C(COc1ccccc1)Nc1cccc(-c2nnc(-c3ccccc3)o2)c1	0.5	53*	1.1	35	0.6
Cc1cc(C)nc(N2CCCC(C(=O)Nc3ccc4nc(C)c(C)nc4c3)C2)n1 (centres undefined)	1.2	-17	1.5	5	0.9
SMILES	CYP2C9 act	CYP2C9 inh	PLAP activator	CYP2C19 inh	CYP2C19 act
CCS(=O)(=O)Nc1ccc(Cc2ccncc2)cc1	0.1	95*	0.9	93*	0.1
O/N=C/c1cn(-c2ccccc2)nc1-c1ccc2c(c1)OCCO2	0.5	53*	0.9	0	1
c1ccc2c(c1)[nH]c1nc3nncn3nc12	1	-3	1	-1	1
CC(=O)Nc1nc(-c2cccs2)cs1	0.5	54*	1.2	31	0.7
O=C(c1ccccc1)N(CCN1CCOCC1)C1(C(=O)Nc2ccccc2)CCCCC1	0.8	23	1.4	69*	0.3
Cc1cccc(OCC2=NS(=O)(=O)c3ccccc3N2)c1	0.5	51*	1.1	30	0.7
COc1ccccc1NC(=O)CSc1nnc(C)n1Cc1ccccc1	1	-3	1	52*	0.5
O=C(OCC#CCSc1nnc(-c2ccccc2)o1)c1ccco1	0.4	58*	1.3	88*	0.1
COc1cc(-n2c(C)nc3cc(C(=O)N4CCOCC4)ccc32)cc(OC)c1OC	1.1	-13	1.3	-14	1.1
CCc1ccc(C(=O)COC(=O)c2cccc(N3C(=O)c4c(C)nc5ccccc5c4C3=O)c2)cc1	0.6	36	1.2	-5	1
CC(C)(C)OC(=O)NCCc1nnc(SCc2ccc(Cl)cc2Cl)o1	0.2	75*	1.3	60*	0.4
CC(NC(=O)c1ccco1)C(c1cccs1)N1CCN(c2ccccc2)CC1 (centres undefined)	0.7	25	1.2	56*	0.4
Cc1cc2ccccc2n1CCNC(=O)c1ccc(S(=O)(=O)N2CCOCC2)cc1	0.7	32	0.8	12	0.9
CCOc1ccccc1OCCn1nnc2ccccc21	1.8	-76	0.7	83*	0.2
CCc1nc(NCc2ccc3c(c2)OCO3)c2oc3ccccc3c2n1	0.1	92*	1.2	52*	0.5
COc1ccccc1COCC(O)CNCC1(N2CCCCC2)CCCCC1 (centres undefined)	1	5	1	1	1
COc1ccc(C(=O)Oc2cccnc2)cc1	0.8	18	0.9	33	0.7
O=C(Cn1ncc2c(=O)oc3ccccc3c21)NCCC1=CCCCC1	0.8	24	0.9	59*	0.4
CCCn1c2c(c(O)c(C(=O)Nc3ccccc3)c1=O)CCCC2	0.2	76*	0.8	13	0.9
CCn1c(SCC(=O)Nc2ccc(C(C)=O)cc2)nc2nc3c(cc2c1=O)CCCC3	0.3	68*	1.4	42	0.6
COc1ccc(C2C=C(c3ccccc3)Nc3nnnn32)cc1 (centres undefined)	0.3	74*	0.9	90*	0.1
Clc1ccc(OCCSc2ncccn2)c2ccccc12	1.1	-5	1	11	0.9
O=C(Cn1nnc(-c2ccccc2)n1)NCc1cccs1	1	3	0.8	72*	0.3
O=[N+]([O-])c1cccnc1N1CCC(c2cc(-c3cccc(C(F)(F)F)c3)n[nH]2)CC1	0	98*	1.3	67*	0.3
CCS(=O)(=O)N1CCC(C(=O)NCc2cc(OC)ccc2OC)CC1	1.8	-78	1.3	13	0.9
NC(=O)C1CCN(C(=O)CN2CCc3ccccc32)CC1	1	0	0.7	11	0.9
Cn1c(=O)c2c(SCC(=O)Nc3ccc4c(c3)OCCO4)nc(CC(C)(C)C)nc2n(C)c1=O	0.3	74*	1.4	59*	0.4

Screening results from PubChem.
